The text below walks through data of paper PMC7862700, “An all-to-all approach to the identification of sequence-specific readers for epigenetic DNA modifications on cytosine”.

Common to all, as to assay: DAPPL (digital affinity profiling via proximity ligation, sequencing); 10 mM Tris-HCl pH 7.5, 50 mM NaCl, 1 mM DTT, 4% glycerol, room temperature, 30 min; GST-TFs on glutathione beads, 16-mer random dsDNA library, 0.1% formaldehyde crosslink after washing; high values mean tight binding
Common to all, as to conditions: protein: recombinant; tags: N-terminal GST; dsDNA, one strand shown

One test addresses T1, FLI1 (Homo sapiens, UniProt Q01543 1-452).
T1 sequence: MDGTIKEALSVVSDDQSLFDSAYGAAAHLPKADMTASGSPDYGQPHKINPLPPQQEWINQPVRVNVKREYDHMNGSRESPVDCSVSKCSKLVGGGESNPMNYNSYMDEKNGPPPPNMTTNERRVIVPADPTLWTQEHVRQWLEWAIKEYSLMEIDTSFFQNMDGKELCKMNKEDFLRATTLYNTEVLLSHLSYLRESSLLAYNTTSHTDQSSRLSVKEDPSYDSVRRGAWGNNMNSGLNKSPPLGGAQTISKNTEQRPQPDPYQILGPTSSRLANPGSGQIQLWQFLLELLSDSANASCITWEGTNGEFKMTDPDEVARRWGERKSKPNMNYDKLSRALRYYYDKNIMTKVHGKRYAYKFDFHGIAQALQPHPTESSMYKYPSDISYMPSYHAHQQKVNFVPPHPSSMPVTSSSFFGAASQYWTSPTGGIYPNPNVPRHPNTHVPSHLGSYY
The method, boiled down: (§1)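 Pools of DNA-barcoded human transcription factors, expressed in yeast as GST fusions on glutathione beads and combined with a tag-only sample, were incubated with 200 nmole of a 16-mer random double-stranded DNA library. Incubation took 30 min at room temperature in Tris/NaCl/DTT/glycerol buffer and was followed by washing, 0.1% formaldehyde crosslinking, proximity ligation (BsaI/T4 ligase, 1 h, 37 °C), PCR amplification and sequencing on an Illumina NextSeq500. Binding signal is the ratio of a hexamer's read frequency for a factor to its frequency for the tag-only sample.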

Another test concerns the target T2, ELK1 (Homo sapiens, UniProt P19419 1-428).
T2 sequence: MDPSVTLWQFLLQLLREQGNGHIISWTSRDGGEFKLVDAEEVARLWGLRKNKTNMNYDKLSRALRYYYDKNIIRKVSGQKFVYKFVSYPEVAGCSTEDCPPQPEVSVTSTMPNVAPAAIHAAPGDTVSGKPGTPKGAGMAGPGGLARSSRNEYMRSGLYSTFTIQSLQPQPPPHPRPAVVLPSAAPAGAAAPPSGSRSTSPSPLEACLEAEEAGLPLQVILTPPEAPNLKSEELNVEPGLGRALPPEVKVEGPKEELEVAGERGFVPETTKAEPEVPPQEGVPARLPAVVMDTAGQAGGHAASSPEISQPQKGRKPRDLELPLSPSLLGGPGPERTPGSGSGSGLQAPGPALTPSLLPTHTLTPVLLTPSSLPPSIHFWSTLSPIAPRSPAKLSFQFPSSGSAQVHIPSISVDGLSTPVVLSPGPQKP
The method, boiled down: as §1

A further test deals with T3, GABPA (Homo sapiens, UniProt Q06546 1-454).
T3 sequence: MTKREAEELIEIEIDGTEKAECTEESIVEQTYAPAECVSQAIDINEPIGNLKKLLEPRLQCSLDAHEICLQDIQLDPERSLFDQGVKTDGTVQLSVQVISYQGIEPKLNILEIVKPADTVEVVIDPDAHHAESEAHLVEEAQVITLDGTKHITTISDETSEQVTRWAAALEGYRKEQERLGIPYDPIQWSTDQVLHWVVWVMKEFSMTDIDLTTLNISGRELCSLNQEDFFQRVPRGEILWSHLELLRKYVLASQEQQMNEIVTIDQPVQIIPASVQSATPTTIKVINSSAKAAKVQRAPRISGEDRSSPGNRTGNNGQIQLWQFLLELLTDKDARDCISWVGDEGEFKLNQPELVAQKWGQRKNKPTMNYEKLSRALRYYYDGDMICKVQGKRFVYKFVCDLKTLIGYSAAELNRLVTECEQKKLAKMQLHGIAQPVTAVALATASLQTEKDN
The essentials: as §1

A further test has as its target T4, ERG (Homo sapiens, UniProt P11308 1-479).
T4 sequence: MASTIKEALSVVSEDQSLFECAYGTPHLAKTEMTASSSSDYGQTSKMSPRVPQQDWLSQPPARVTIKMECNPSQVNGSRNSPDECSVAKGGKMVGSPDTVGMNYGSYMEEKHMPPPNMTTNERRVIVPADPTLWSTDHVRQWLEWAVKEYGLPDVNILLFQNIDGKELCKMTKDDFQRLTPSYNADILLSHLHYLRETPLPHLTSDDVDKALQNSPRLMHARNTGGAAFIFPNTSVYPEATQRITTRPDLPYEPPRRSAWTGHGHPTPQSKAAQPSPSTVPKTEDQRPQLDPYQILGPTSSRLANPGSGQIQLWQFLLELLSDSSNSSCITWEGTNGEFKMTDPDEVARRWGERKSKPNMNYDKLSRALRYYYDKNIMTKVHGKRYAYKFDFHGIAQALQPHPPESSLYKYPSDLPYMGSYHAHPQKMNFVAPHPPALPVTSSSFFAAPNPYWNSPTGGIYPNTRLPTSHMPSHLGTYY
The method, boiled down: as §1

Another test concerns the target ELF1 (Homo sapiens, UniProt P32519 1-619). The essentials:
as §1

The next test has as its target T5, EHF (Homo sapiens, UniProt Q9NZC4 1-300).
T5 sequence: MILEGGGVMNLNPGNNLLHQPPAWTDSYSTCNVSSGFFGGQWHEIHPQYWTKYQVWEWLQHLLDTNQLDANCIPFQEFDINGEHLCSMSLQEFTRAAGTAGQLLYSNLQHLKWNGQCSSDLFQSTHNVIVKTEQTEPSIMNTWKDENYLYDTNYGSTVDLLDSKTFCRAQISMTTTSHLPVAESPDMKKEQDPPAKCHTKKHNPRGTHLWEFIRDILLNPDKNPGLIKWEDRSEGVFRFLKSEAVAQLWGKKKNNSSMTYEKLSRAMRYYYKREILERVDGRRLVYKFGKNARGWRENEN
The method, boiled down:
as §1

A further test concerns the target SPIB (Homo sapiens, UniProt Q01892 1-262). The method, boiled down:
as §1

In the next test the target is T6, FEV (Homo sapiens, UniProt Q99581 1-238).
T6 sequence: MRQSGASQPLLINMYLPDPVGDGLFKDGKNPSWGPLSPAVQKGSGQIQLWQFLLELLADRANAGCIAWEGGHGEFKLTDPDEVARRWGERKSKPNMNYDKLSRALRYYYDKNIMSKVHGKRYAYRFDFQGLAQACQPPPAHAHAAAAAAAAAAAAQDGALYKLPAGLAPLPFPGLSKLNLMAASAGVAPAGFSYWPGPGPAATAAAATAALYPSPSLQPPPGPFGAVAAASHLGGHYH
The method, boiled down: as §1

The target in the next test is ETV5 (Homo sapiens, UniProt P41161 1-510). The method, boiled down: as §1
Chain of ETV5 (P41161 whole entry): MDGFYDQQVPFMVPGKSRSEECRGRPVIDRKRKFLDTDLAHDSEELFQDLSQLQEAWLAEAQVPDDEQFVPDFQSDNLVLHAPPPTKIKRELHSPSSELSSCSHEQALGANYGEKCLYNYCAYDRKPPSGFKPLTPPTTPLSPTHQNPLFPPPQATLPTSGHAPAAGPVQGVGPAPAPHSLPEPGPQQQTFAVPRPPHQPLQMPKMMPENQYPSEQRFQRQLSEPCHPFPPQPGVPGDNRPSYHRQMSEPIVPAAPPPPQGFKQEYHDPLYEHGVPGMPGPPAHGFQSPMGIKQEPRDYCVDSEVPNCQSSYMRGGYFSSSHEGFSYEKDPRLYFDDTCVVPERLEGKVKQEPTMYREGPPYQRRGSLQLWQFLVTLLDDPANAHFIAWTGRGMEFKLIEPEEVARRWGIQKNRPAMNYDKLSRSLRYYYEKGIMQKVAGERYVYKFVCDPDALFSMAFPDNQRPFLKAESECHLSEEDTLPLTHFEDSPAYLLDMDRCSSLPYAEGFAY
Another test has as its target T7, SPIC (Homo sapiens, UniProt Q8N5J4 1-248).
T7 sequence: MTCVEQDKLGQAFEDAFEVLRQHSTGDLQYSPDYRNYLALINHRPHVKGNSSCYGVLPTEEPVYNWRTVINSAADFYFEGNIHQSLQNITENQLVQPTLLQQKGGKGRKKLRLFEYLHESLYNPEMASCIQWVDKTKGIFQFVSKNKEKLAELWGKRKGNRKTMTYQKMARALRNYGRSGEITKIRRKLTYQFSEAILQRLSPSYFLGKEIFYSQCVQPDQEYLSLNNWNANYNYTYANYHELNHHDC
The essentials:
as §1

A further test concerns the target ELF4 (Homo sapiens, UniProt Q99607 1-663). The essentials:
as §1

For a further test, the target named is ETV1 (Homo sapiens, UniProt P50549 1-477). The essentials:
as §1

For another test, the target named is T8, ERF (Homo sapiens, UniProt P50548 1-548).
T8 sequence: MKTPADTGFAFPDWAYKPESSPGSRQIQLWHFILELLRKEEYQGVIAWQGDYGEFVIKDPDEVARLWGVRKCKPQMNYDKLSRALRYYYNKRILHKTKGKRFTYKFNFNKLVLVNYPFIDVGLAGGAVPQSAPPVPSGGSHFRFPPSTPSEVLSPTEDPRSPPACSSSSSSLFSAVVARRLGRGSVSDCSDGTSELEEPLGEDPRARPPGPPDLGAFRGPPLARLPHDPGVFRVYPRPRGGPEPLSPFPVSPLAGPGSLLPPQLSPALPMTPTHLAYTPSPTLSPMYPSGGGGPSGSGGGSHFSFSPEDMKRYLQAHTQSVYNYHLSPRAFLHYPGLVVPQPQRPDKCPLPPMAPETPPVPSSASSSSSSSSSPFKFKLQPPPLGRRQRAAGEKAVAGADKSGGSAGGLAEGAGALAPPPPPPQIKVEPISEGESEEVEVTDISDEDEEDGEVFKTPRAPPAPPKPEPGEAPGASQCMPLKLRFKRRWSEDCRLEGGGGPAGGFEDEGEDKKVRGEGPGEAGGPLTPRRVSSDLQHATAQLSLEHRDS
The essentials:
as §1

The next test has as its target T9, ETV3L (Homo sapiens, UniProt Q6ZN32 1-361).
T9 sequence: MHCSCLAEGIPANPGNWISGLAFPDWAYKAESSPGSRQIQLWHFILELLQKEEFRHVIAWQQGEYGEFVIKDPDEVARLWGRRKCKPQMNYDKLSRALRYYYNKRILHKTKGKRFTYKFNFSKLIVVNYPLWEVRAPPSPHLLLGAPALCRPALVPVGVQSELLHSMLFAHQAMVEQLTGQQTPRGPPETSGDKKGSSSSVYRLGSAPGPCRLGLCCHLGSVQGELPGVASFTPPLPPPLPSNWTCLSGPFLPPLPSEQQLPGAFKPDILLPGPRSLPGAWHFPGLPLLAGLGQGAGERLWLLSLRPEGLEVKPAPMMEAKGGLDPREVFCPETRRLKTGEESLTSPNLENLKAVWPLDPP
The method, boiled down: as §1

In a further test the target is T10, ETS2 (Homo sapiens, UniProt P15036 1-469).
T10 sequence: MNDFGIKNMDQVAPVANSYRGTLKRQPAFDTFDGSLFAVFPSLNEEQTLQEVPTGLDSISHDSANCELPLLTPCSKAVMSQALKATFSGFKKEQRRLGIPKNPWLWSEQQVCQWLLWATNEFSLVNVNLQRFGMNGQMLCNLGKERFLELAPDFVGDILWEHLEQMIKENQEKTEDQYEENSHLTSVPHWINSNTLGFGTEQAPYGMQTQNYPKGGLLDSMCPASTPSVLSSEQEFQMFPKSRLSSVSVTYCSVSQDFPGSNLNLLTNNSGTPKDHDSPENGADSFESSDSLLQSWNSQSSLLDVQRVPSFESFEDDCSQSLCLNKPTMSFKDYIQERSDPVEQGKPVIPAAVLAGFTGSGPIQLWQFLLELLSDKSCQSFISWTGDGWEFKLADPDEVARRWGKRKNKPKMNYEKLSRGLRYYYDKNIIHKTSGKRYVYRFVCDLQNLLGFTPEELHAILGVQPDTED
The essentials: as §1

A further test addresses T11, SPDEF (Homo sapiens, UniProt O95238 1-335).
T11 sequence: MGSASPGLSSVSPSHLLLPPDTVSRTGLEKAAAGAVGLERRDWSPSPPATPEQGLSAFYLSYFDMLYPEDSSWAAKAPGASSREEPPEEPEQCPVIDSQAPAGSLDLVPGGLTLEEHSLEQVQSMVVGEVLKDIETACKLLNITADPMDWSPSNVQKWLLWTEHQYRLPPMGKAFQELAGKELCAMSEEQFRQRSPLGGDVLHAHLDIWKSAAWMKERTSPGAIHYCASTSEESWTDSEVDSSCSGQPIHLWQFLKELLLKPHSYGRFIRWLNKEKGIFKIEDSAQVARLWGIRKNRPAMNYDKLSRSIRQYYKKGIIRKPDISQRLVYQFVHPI
The method, boiled down: as §1

The target of another test is T12, ELF5 (Homo sapiens, UniProt Q9UKW6-2 1-255).
T12 sequence: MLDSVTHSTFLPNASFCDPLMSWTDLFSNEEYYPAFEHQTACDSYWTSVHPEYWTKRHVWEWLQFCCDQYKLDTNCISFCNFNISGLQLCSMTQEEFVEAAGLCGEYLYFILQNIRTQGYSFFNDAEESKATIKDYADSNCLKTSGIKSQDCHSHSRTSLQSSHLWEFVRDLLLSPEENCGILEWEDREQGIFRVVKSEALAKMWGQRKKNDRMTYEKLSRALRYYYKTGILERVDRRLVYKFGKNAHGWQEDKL
The essentials:
as §1

A further test concerns the target T13, ETV3 (Homo sapiens, UniProt P41162-2 1-143).
T13 sequence: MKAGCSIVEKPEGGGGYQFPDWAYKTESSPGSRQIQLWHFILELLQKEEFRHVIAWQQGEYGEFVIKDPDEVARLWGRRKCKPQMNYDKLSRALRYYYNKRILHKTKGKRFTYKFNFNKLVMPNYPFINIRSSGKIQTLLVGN
The essentials:
as §1

A further test addresses ETV6 (Homo sapiens, UniProt P41212 1-452). The essentials:
as §1

Chain of ELF4 (Q99607 whole entry): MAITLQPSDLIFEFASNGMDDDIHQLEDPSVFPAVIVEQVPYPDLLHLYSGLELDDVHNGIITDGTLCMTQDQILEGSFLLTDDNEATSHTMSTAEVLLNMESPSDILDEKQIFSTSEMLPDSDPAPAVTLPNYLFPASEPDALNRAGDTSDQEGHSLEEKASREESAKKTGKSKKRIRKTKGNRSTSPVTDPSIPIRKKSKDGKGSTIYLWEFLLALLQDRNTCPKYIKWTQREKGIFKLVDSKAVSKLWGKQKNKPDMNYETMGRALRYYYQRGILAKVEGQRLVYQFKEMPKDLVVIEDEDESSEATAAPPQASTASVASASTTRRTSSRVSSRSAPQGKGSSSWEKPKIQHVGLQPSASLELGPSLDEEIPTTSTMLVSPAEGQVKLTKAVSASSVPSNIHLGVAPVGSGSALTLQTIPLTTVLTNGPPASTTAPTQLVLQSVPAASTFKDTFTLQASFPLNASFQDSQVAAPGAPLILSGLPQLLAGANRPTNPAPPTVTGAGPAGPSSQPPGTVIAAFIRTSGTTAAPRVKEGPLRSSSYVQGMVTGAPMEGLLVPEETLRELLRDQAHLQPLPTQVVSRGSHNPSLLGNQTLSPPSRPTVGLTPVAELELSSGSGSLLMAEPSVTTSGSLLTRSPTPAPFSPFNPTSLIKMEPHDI
Chain of ETV1 (P50549 whole entry): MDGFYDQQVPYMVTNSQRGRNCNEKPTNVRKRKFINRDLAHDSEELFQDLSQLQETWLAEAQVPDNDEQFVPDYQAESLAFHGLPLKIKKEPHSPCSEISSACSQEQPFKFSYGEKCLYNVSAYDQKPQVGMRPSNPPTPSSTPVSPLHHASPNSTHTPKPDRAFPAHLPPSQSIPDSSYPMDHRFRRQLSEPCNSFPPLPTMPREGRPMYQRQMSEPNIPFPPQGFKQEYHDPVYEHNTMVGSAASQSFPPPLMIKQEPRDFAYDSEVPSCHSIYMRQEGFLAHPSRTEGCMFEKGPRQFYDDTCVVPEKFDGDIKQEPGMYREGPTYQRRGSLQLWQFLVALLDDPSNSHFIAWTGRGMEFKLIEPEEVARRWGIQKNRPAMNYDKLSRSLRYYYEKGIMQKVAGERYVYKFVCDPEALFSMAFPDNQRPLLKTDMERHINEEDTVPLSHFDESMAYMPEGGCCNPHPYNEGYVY
Chain of ELF1 (P32519 whole entry): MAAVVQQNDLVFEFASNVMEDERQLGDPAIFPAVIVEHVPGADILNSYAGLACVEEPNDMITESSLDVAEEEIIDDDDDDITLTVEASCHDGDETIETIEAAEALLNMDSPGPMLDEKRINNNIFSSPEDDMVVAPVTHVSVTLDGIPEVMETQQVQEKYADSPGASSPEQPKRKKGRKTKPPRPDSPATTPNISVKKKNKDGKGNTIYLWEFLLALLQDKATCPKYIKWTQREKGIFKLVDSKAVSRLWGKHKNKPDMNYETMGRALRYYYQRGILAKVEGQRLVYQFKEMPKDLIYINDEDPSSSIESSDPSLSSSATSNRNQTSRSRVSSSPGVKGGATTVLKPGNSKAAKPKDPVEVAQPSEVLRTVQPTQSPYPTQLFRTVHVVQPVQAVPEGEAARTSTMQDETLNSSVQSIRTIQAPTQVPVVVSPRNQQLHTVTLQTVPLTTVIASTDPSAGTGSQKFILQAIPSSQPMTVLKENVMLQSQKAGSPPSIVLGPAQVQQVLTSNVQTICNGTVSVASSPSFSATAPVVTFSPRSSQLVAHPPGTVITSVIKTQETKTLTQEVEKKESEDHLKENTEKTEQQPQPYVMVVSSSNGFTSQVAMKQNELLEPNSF
Chain of ETV6 (P41212 whole entry): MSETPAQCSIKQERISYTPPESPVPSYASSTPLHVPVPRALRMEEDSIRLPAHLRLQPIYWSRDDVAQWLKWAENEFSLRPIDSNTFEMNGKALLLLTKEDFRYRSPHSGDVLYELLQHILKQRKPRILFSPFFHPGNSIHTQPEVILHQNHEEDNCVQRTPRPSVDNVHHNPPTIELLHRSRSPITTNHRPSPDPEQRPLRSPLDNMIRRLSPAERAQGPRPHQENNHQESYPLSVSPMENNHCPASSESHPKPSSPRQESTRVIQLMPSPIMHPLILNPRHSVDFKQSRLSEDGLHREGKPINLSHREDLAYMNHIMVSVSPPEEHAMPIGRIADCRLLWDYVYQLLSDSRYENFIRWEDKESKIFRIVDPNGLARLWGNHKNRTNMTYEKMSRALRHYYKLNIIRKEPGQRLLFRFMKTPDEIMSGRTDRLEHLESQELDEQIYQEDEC
Chain of SPIB (Q01892 whole entry): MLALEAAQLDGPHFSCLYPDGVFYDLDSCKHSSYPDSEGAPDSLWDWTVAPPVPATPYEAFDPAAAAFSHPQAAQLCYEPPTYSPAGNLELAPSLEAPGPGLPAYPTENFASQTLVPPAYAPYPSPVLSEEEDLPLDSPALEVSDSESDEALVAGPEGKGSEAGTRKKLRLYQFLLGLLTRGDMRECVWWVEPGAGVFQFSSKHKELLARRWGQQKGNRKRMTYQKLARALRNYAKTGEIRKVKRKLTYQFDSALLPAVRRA

For CGCCCG, the binding signal in the test with FLI1 is 1.28 fold enrichment (6-mer frequency, TF over GST control); with ELK1 it was 1.2 fold enrichment (6-mer frequency, TF over GST control); with GABPA it was 1.07 fold enrichment (6-mer frequency, TF over GST control); with ERG it was 1.14 fold enrichment (6-mer frequency, TF over GST control); in the test with ELF1, 1.18 fold enrichment (6-mer frequency, TF over GST control); with EHF, 1.11 fold enrichment (6-mer frequency, TF over GST control). The binding signal is 1.2 fold enrichment (6-mer frequency, TF over GST control) with SPIB; 1.14 fold enrichment (6-mer frequency, TF over GST control) with FEV; 1.06 fold enrichment (6-mer frequency, TF over GST control) with ETV5; 1.17 fold enrichment (6-mer frequency, TF over GST control) with SPIC; 1.11 fold enrichment (6-mer frequency, TF over GST control) with ELF4; 1.13 fold enrichment (6-mer frequency, TF over GST control) in the test with ETV1. Besides, the binding signal with ERF was 1.09 fold enrichment (6-mer frequency, TF over GST control); with ETV3L it was 1.26 fold enrichment (6-mer frequency, TF over GST control); in the test with ETS2, 1.09 fold enrichment (6-mer frequency, TF over GST control); with SPDEF, 1.1 fold enrichment (6-mer frequency, TF over GST control); with ELF5, 1.16 fold enrichment (6-mer frequency, TF over GST control); with ETV3 it was 1.3 fold enrichment (6-mer frequency, TF over GST control). The binding signal in the test with ETV6 is 1.02 fold enrichment (6-mer frequency, TF over GST control).
